According to PubChem BioAssay (NCATS):
Where “and” joins values, the source holds several entries; their conditions need not be identical. Equal entries are not always repeated. Inconclusive results are not listed. Where a call stands in place of a potency, no number is given. More than one record can exist for a structure, and the calls need not agree. Calls of active or inactive are those of the source. Calls follow the shape of the dose curve; as a rule, active = well fitted curve in the direction sought with a large enough effect; inconclusive = small, poorly fitted or top-dose-only effect, or another doubt; inactive = no such curve, though single readings can be large; an effect the other way counts as inactive or inconclusive.

How the values were obtained:
[1] = Viability qHTS for spleen associated tyrosine kinase inhibitor (SYKi) naive MV4-11 cells (AID 1963823); also: nearly all actives have a fitted effect of over 40% in size
How it was run: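 Cells: MV4-11, SYK inhibitor naive, 500 per well. Treatment: library compounds, 72 hr, 37 C, 5% CO2. Read-out: CellTiter-Glo luminescence after 10 min RT.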

[2] = Viability qHTS for spleen associated tyrosine kinase inhibitor (SYKi) drug resistant MV4-11 cells (AID 1963824); also: nearly all actives have a fitted effect of over 35% in size
How it was run: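 SYK-inhibitor-resistant MV4-11 AML cells were seeded at 500 per well onto compound and cultured 72 hours (37 °C, 5% CO2). CellTiter-Glo was then added, and after 10 min at room temperature, luminescence gave viability.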

[3] = Quantitative highthroughput screen to assess conditional lethalithy of NOMO1 cells grown in RPMI1640 with untreated serum (RPMI+s) (AID 1963876); also: nearly all actives have a fitted effect of over 35% in size
How it was run: (§1)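 Each medium arm—HPLM with 10% dialyzed FBS, or RPMI1640 with 5 mM glucose and 10% untreated or dialyzed FBS—was screened against an 11-point, 3-fold compound titration for 48 h at 37 °C, with CellTiter-Glo luminescence as endpoint.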

[4] = Quantitative highthroughput screen to assess conditional lethalithy of NOMO1 cells grown in RPMI1640 with dialyzed fetal bovine serum (RPMI+ds) (AID 1963877); also: nearly all actives have a fitted effect of over 30% in size; as to Viability: series mostly up to about 46 µM
How it was run: as §1

[5] = Quantitative highthroughput screen to assess conditional lethalithy of NOMO1 cells grown in Human Plasma-Like Medium with dialyzed fetal bovine serum (HPLM+ds) (AID 1963878); also: nearly all actives have a fitted effect of over 35% in size
How it was run: as §1

[6] = Quantitative highthroughput screen to assess conditional lethalithy of P12 Ichikawa cells grown in Human Plasma-Like Medium with dialyzed fetal bovine serum (HPLM+ds) (AID 1963879); details: Potency: viability; also: nearly all actives have a fitted effect of over 35% in size; as to Viability: series mostly up to about 46 µM
How it was run: as §1

[7] = Quantitative highthroughput screen to assess conditional lethalithy of P12 Ichikawa cells grown in RPMI1640 with dialyzed fetal bovine serum (RPMI+ds) (AID 1963880); details: Potency: P12-Ichikawa viability; also: nearly all actives have a fitted effect of over 35% in size
How it was run: as §1

[8] = Quantitative highthroughput screen to assess conditional lethalithy of P12 Ichikawa cells grown in RPMI1640 with untreated serum (RPMI+s) (AID 1963881); details: Potency: viability; also: nearly all actives have a fitted effect of over 35% in size; as to Viability: series mostly up to about 46 µM
How it was run: as §1

[9] = Quantitative highthroughput screen to assess conditional lethalithy of SEM cells grown in Human Plasma-Like Medium with dialyzed fetal bovine serum (HPLM+ds) (AID 1963882); also: nearly all actives have a fitted effect of over 35% in size; as to Viability: series mostly up to about 46 µM
How it was run: as §1

[10] = Quantitative highthroughput screen to assess conditional lethalithy of SEM cells grown in RPMI1640 with unreated serum (RPMI+s) (AID 1963883); also: nearly all actives have a fitted effect of over 35% in size
How it was run: as §1

[11] = Quantitative highthroughput screen to assess conditional lethalithy of SEM cells grown in RPMI1640 with dialyzed fetal bovine serum (RPMI+ds) (AID 1963884); also: nearly all actives have a fitted effect of over 35% in size; as to Viability: series mostly up to about 46 µM
How it was run: as §1

[12] = Cellular viability qHTS for adrenocortical cancer (ACC) cell line SW-13 (AID 1963989); details: SW-13 ACC cells viability, CellTiter-Glo, 48 h; activity (max response): stronger effect = lower value; also: nearly all actives have a fitted effect of over 65% in size;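 as to activity (max response): cells grown in serum-free medium with ITS supplement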
How it was run: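 SW-13 cells in ITS-supplemented serum-free DMEM were plated overnight, then exposed for 48 h at 37C to compound titrations (up to 46 uM final). Viability was read by CellTiter-Glo luminescence; four-parameter logistic fits gave IC50 and efficacy.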

[13] = Cellular viability qHTS for adrenocortical cancer (ACC) cell line NCI-H295R (AID 1963990); also: nearly all actives have a fitted effect of over 60% in size
How it was run: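 Luminescent ATP read-out (CellTiter-Glo, 20 min RT) after 48 h drug exposure of NCI-H295R cells; a titration up to 46 uM final. Data normalized to doxorubicin (100% inhibition) and DMSO (0%); 4-parameter fit gives IC50, max response.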
Potency is read from the fitted curve at half-maximal effect.

SMILES | Potency [1] | Potency [2] | Potency [3] | Potency [4] | Potency [5] | Potency [6] | Potency [7] | Potency [8] | Potency [9] | Potency [10] | Potency [11] | activity (max response) [12] | Potency [13] | Potency [12]
CC(C)(C)C(=O)Oc1ccc(S(=O)(=O)Nc2ccccc2C(=O)NCC(=O)O)cc1 | inactive | inactive | inactive | inactive | inactive | inactive | inactive | inactive | inactive | inactive | inactive | 1.32% (inactive) and -4.44% (inactive) | inactive | 
Nc1cc(C(F)(F)F)c(-c2cc(N3CCOCC3)nc(N3CCOCC3)n2)cn1 | 2.06 µM (active) and 1.86 µM (active) | 1.46 µM (active) and 2.09 µM (active) | 1870 nM (active) | 1870 nM (active) | 1180 nM (active) | 1320 nM (active) | 1320 nM (active) | 1660 nM (active) | 935 nM (active) | 1050 nM (active) | 833 nM (active) |  | 3.16 µM (active) | 2 µM (active)
O=C(CCCCCCC(=O)Nc1ccccc1)NO | 1.64 µM (active) and 1.48 µM (active) | 1.3 µM (active) and 1.18 µM (active) | 14800 nM (active) | 16600 nM (active) | 10500 nM (active) | 4180 nM (active) | 3320 nM (active) | 3320 nM (active) | 3720 nM (active) | 3720 nM (active) |  |  | 820 nM (active) and 1 µM (active) | 4.11 µM (active) and 3.16 µM (active)
N[C@@H](Cc1cc(I)c(Oc2cc(I)c(O)c(I)c2)c(I)c1)C(=O)O | inactive | inactive and 1.61 µM (active) | inactive | inactive | inactive | inactive | inactive | inactive | inactive | inactive | inactive | 3.69% (inactive) and -6.52% (inactive) | inactive | 
CC(C)C[C@H](NC(=O)CNC(=O)c1cc(Cl)ccc1Cl)B1OC(=O)CC(CC(=O)O)(C(=O)O)O1 (some centres not stated) | 148 nM (active) | 118 nM (active) | 372 nM (active) | 418 nM (active) | 372 nM (active) | 332 nM (active) | 296 nM (active) | 296 nM (active) | 118 nM (active) | 93.5 nM (active) |  |  | 0.355 µM (active) | 1.41 µM (active)
Nc1nc(Cl)nc2c1ncn2[C@H]1C[C@H](O)[C@@H](CO)O1 | 93.4 nM (active) | 148 nM (active) | 209 nM (active) | 148 nM (active) | 132 nM (active) | 209 nM (active) | 235 nM (active) | 187 nM (active) | 105 nM (active) | 105 nM (active) | 66.2 nM (active) |  | inactive | 
O=C1c2ccccc2-[n+]2ccc3c([nH]c4ccccc43)c21 | 820 nM (active) | 651 nM (active) | 6620 nM (active) | 5900 nM (active) | 5260 nM (active) | 8330 nM (active) | 9350 nM (active) | 8330 nM (active) | 2640 nM (active) | 3320 nM (active) | 3320 nM (active) |  | 2.82 µM (active) | 2.82 µM (active)
CNC[C@H](O)c1ccc(O)c(O)c1 | inactive | inactive | inactive | inactive | inactive | inactive | inactive | inactive | inactive | inactive | inactive | -16.4% (inactive) and -3.87% (inactive) | inactive | 
O=C(c1cncc(Br)c1)N1CCC(N2CCCC2)CC1 | inactive | inactive | inactive | inactive | inactive | inactive | inactive | inactive | inactive | inactive | inactive | 1.51% (inactive) | inactive | 
CC(C)(C)C(=O)Oc1ccc2c(c1)nc(NC(=O)c1cccc([N+](=O)[O-])c1)n2CCCO | 4680 nM (active) | 9340 nM (active) | inactive | inactive | inactive | inactive | inactive | inactive | inactive | inactive | inactive | -24.3% (inactive) | inactive | 
CC(=O)Oc1ccccc1C(=O)O | inactive | inactive | inactive | inactive | inactive | inactive | inactive | inactive | inactive | inactive | inactive |  | inactive | 
CCCS(=O)(=O)Nc1ccc(F)c(C(=O)c2c[nH]c3ncc(-c4ccc(Cl)cc4)cc23)c1F | 14800 nM (active) | 16600 nM (active) | inactive | inactive | inactive | inactive | inactive | inactive | inactive | inactive | inactive | -1.45% (inactive) | inactive | 
